# The campaign covered roughly 310,000 compounds. About 14,000 (4.5%) showed an effect of 50% or more. Effects have a minus sign here. This is one part of a sample in which strong results are shown more often than they occur.
# Target: human ether-à-go-go-related gene (hERG) potassium channel (human, UniProt Q12809)
# Test: primary screen, population patch clamp on CHO cells stably expressing hERG; higher = less effect of the substance
# 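Further: peak tail current of the secondary pulse compared with the same well before compound.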
# Sequence of human ether-à-go-go-related gene (hERG) potassium channel (Q12809 whole entry, looked up): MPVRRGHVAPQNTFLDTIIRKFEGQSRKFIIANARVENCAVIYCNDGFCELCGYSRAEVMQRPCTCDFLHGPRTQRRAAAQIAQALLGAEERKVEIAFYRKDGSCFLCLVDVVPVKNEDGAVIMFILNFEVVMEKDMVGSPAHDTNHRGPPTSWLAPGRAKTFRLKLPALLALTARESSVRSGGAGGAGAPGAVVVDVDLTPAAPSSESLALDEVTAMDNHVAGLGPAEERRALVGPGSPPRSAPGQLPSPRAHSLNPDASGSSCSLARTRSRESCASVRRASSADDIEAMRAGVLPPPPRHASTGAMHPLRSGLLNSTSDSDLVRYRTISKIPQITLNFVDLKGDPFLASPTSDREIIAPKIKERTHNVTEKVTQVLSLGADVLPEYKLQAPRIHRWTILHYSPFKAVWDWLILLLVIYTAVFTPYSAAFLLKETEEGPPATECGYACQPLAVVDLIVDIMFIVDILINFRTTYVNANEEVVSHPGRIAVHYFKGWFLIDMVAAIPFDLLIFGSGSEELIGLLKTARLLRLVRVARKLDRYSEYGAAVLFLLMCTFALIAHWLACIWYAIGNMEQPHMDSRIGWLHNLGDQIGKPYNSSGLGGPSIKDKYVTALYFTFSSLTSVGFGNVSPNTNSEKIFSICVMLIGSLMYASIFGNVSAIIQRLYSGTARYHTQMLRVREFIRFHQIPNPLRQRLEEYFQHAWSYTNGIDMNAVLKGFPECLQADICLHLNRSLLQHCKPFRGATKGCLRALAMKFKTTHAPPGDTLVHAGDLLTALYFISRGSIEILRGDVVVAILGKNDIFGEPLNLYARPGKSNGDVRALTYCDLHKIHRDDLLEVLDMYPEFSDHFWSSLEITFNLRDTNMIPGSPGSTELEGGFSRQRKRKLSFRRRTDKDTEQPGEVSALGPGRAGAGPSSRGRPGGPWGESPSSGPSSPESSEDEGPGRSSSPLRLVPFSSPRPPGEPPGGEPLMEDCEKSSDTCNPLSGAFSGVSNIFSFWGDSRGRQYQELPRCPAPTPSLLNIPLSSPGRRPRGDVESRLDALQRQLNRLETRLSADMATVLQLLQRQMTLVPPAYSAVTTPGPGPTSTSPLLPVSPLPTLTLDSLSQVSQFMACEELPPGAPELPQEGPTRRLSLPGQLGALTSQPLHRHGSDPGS
row,Structure (SMILES),"hERG current change (%, negative = inhibition) at 10uM [%]"
1,C=CCc1ccc(OCCn2cncn2)c(OC)c1,7.93
2,Cc1cc(C)n2cc(CSc3nc4cc(Cl)ccc4o3)nc2n1,-68.1
3,Cn1c(CN2CCCC2)nc2cc(NC(=O)COc3ccc(Cl)cc3)ccc21,-69.2
4,CN1C(C(=O)NCc2ccccc2)CC2Cn3c(nc4ccccc43)C21 (stereo not drawn),-0.69
5,CC(NC(=O)NNC(N)=S)(C(F)(F)F)C(F)(F)F,4.68
6,O=C(CN1C(=O)COCC1=O)N1CCOCC1,3.2
7,COC(=O)c1c(C)nn(-c2ccc(F)c(Cl)c2)c1-c1cc(C)on1,-4.39
8,O=C(c1cc(COc2ccc(F)cc2Cl)on1)N1CCCCCC1,-3.89
9,CC(N)C12CC3CC(CC(C3)C1)C2.Cl (stereo not drawn),14.1
10,CCc1cc(=O)oc2c3c(cc(OCC(=O)NC4CC4)c12)OC(C)(C)CC3,-13.9
11,COc1ccc(C(=O)N/C(=C\c2ccco2)C(=O)NCCCn2ccnc2)cc1,-19.7
12,O=C(Nc1ccnn1C1CCN(Cc2c(F)cccc2Cl)CC1)C1CCCC1,-32.1
13,CCCOc1ccc(N2CC(C(=O)Nc3ccccc3C(=O)NCc3ccco3)CC2=O)cc1 (stereo not drawn),-71.5
14,Cc1ccc2c(c1)c1c3n2CCN(CC#N)C3CCC1 (stereo not drawn),2.24
15,CCC(C)NC(=O)c1ccc(CSCc2ccc(Cl)cc2)o1 (stereo not drawn),-38.9
16,CSc1cccc(NC(=O)c2cc(S(=O)(=O)N3CCc4ccccc43)cn2C)c1,-12.4
17,Cc1noc(C)c1COc1ccc(C(=O)N2CCN(c3ccccc3O)CC2)cc1,-14.4
18,C=CCn1c(SCn2nnc3ccccc3c2=O)nnc1-c1ccc(F)cc1,-28.9
19,Cc1ccc(C(c2nnnn2Cc2ccccc2)N2CC=C(c3ccc(F)cc3)CC2)cc1 (stereo not drawn),11.5
20,COc1nc(NCCN2CCOCC2)nc(Nc2ccccc2)n1,-50.5
21,NC(=O)c1cc(-c2csc(NCCc3ccccc3)n2)ccc1O,6.05
22,O=C(NC(=S)N1CCOCC1)c1ccccc1Cl,12.7
23,Cc1nccn1CC(O)COc1ccc([N+](=O)[O-])cc1 (stereo not drawn),-66.2

row,Structure (SMILES),"hERG current change (%, negative = inhibition) at 10uM [%]"
1,O=C(CN(CC1CCCO1)C(=O)CNS(=O)(=O)c1ccc(F)cc1)NCc1ccccc1 (stereo not drawn),7.27
2,CCOc1ccc(N2CC(C(=O)N3CCN(c4ccccn4)CC3)CC2=O)cc1 (stereo not drawn),-59
3,COCCn1c(SC2CCOC2=O)nc2ccccc2c1=O (stereo not drawn),-31
4,CCOC(=O)N1CCN(C(=O)c2ccc(OCC)cc2)CC1,-28.3
5,O=C(NC1CCN(Cc2ccccc2)CC1)C(NS(=O)(=O)c1cccc2nsnc12)c1ccccc1 (stereo not drawn),-44.6
6,O=C(Nc1ccc([N+](=O)[O-])cc1)/C(=C/c1cccc([N+](=O)[O-])c1)NC(=O)C1CCCCC1,-69
7,Cc1cccc(/C=C2/Sc3ccc(C(=O)NCCN4CCCC4)cc3NC2=O)c1,-54.7
8,Cc1cc(-c2nn(-c3ccccc3F)cc2CN(C)CC(O)CO)c(C)s1 (stereo not drawn),-22.3
9,COc1cccc(NS(=O)(=O)c2c(C)n(C)c(=O)n(C)c2=O)c1,-19.9
10,CN1C(C(=O)NCC2CC2)CC2Cn3c(nc4ccccc43)C21 (stereo not drawn),15.5
11,COc1ccc(-c2cc(C(=O)N3CCN(c4cccc(C)c4C)CC3)c3ccccc3n2)cc1OC,22.9
12,O=C(COC(=O)c1ccc(O)cc1)NC1CCCC1,14
13,O=C(CN1CCN(c2ccccn2)CC1)Nc1ccc(OC(F)(F)F)cc1,-29.9
14,O=C(Nc1cccc(-n2cnnn2)c1)c1ccco1,-0.205
15,CC(=O)c1cnc2nc(SCc3ccccc3)nn2c1C,0.852
16,CCCC1CC(C)(/C(C)=N\NC(N)=S)OC1=O (stereo not drawn),12.4
17,CC1Cc2ccccc2N1CC(=O)Nc1ccc(S(N)(=O)=O)cc1 (stereo not drawn),-6.21
18,CC(=O)Nc1cccc(NC(=O)CSc2nnc(NC(=O)c3ccco3)s2)c1,4.45
19,NC(=O)C1=C[C@@H](c2coc3ccccc3c2=O)C[C@@H](OCc2ccc(CO)cc2)O1,-31
20,COc1ccc(CCNC(=O)CCN2C(=O)[C@@H]3Cc4ccccc4CN3C2=O)cc1,-28.3
21,CCN(CC)CCNc1nc(-c2ccc(OC)cc2)c(-c2ccc(OC)cc2)s1,-52.6
22,COc1ccc(C2=NOC(Cn3nc(C(=O)NCc4ccc(C)cc4)cc3-c3ccccc3)C2)cc1 (stereo not drawn),2.68

# Source: PMC4336329 (PLoS ONE, 2015)
